Most compounds without a hit are left out; they make up all but 10% or so of the library.
ELG1 repair inh: blocks ELG1-dependent DNA repair in HEK293T cells; HEK293T ELG1-luciferase reporter, luminescence, 16 h; DNA damage induced by 5-fluorouridine; Potency, µM (series often up to 46.1 µM), without a hit: at the highest dose activity change, negative = inhibition, usual class: inhibitors; 2.3% of 330,000 active; AID 504467; further: on the % scale 0 is the no-effect control and ±100 the full control effect; nearly all actives have a fitted effect of over 55% in size
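In this reporter screen, reduction of luminescence relative to DMSO vehicle indicated activity. Compounds and 5-fluorouridine were added together to 2,000 cells per well, incubated for 16 hr at 37 °C, then developed with ONE-Glo.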
RORgamma inh: blocks mouse ROR gamma transcriptional activity; P51450; Drosophila S2 Gal4-RORgamma UAS-luciferase reporter, 20 h; Potency, µM (series often up to 53.6 µM), without a hit: at the top dose activity change, negative = inhibition, hits mostly inhibitors; 5.4% of 310,000 active; further: on the % scale 0 is the no-effect control and ±100 the full control effect; nearly all actives have a fitted effect of over 60% in size
Target sequence (P51450 whole entry, looked up, the tested form may be a part): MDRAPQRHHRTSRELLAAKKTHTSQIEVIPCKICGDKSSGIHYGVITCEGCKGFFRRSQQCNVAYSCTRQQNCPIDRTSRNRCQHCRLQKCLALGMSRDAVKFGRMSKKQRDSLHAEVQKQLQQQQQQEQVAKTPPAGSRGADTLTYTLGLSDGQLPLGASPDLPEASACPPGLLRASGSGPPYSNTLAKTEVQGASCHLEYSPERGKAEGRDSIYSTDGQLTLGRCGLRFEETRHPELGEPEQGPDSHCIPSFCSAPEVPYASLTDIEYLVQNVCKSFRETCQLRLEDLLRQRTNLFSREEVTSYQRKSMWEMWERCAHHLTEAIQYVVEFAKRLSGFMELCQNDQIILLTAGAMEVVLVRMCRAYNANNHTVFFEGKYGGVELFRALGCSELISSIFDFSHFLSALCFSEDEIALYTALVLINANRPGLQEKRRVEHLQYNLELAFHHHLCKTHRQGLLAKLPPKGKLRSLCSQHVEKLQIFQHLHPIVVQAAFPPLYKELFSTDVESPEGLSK
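Drosophila S2 cells stably expressing Gal4-DBD/mouse RORγ fusion under metallothionein promoter plus UAS-luciferase; compound 1 h, then 700 uM CuSO4 induction for 20 h at ambient temperature; inhibition read as reduced luminescence.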
SW480 rereplic: inducers of DNA re-replication in SW480 colon cancer cells; 1.8% of 340,000 active; SW480 DNA re-replication, Hoechst DNA content imaging, 48 h; Potency, µM (doses to about 46.1 µM), for the others: at the top dose re-replication activation, actives largely listed as activators; further: % of control where 0% means no effect; nearly all actives have a fitted effect of over 55% in size
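Cells (250 per well) received 23 nL compound or DMSO by pin tool and were kept 48 hr at 37 C, 5% CO2. Nuclei were then stained with Hoechst for 40 min and scanned for DNA content.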
Gal4-VP16 FLuc: counter-screen for ROR gamma inhibitors: Gal4-VP16 reporter | Drosophila S2 Gal4-VP16 UAS-luciferase, luminescence, 20 h | Potency, µM (highest dose often 53.6 µM), inactives show at the highest dose activity, negative = inhibition, most hits filed as inhibitors | 3.5% of 310,000 active;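 further: Gal4-VP16 expression switched on by copper sulfate through the metallothionein promoter; on the % scale 0 is the no-effect control and ±100 the full control effect; nearly all actives have a fitted effect of over 50% in size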
MCF10A rerep: induces DNA re-replication in MCF 10a normal breast cells | MCF 10A DNA re-replication, Hoechst nuclear intensity, 48 h | Potency, µM (series often up to 46.1 µM), without a hit: top-dose activity, positive = re-replication, most hits filed as activators | 2.9% of 350,000 active | AID 624296; further: % of control where 0% means no effect; nearly all actives have a fitted effect of over 50% in size
* hit, by the source's call; ? = inconclusive; . = no result given; [ ] = remark or other dose. The call rests on the fitted dose curve; in most records, active means well fitted curve in the direction sought with a large enough effect; inconclusive means small, poorly fitted or top-dose-only effect, or another doubt; inactive means no such curve, though single readings can be large; an effect the other way counts as inactive or inconclusive. Potency means the concentration at half of the fitted maximal effect.

SMILES	ELG1 repair inh	RORgamma inh	SW480 rereplic	Gal4-VP16 FLuc	MCF10A rerep
CCC(=O)Nc1nc2ccccc2n1CCN(CC)CC	-6.7%	?	-5.9%	-12.2%	-7.5%
COc1ccc(NCC(=O)N/N=C/C=C\c2ccccc2)cc1	13.6%	11.2µM*	-2.5%	12.6µM*	1.7%
COc1ccc(/C=C/C(=O)NC(=S)NCCc2ccc(OC)c(OC)c2)cc1	-2.3%	2.82µM*	10.3µM*	?	?
COc1ccc(-n2c(=O)c3ccccc3n(CC(=O)c3ccccc3)c2=O)cc1OC	-4.7%	-2.4%	17.8%	-7.7%	0.4%
CC1(C)CCC(=O)C=C1Nc1ccc(F)c(Cl)c1	-11.3%	?	-1.3%	0.5%	1.3%
Cc1ccc2nc(NC(=O)CNS(=O)(=O)c3ccc(Br)s3)sc2c1	5.1%	-30.3%	-12.0%	-4.1%	?
CCCCNc1ncnc2sc3c(c12)CCN(CCC)C3	?	39.3%	-3.0%	-1.1%	5.4%
COc1ccccc1N(C(=O)c1snc(C(N)=O)c1N)C(C(=O)NCc1ccccc1)c1ccc(O)cc1 (stereo unspecified)	-1.3%	44.8%	15.5%	23.7%	?
NC(=O)c1ccc(-n2nnnc2SCC(=O)NC2CCCCC2)cc1	?	10.5%	6.8%	-1.2%	5.0%
COc1ccc(C(=O)NC(=S)Nc2ccc([N+](=O)[O-])cc2C)cc1OC	0.1%	15.8µM*	-5.9%	?	12.6%
C/C(=N\NC(=O)c1ccc(Cl)c(Cl)c1)c1ccc(Br)s1	-14.2%	0.631µM*	?	0.631µM*	13.4%
CCOc1ccccc1NC(=O)c1nnn(CC(=O)Nc2ccc3c(c2)OCO3)c1N	8.0%	0.9%	-21.1%	7.4%	6.3%
COc1cc(NC(=O)c2ccccc2F)ccc1NC(=O)c1cc2ccccc2o1	-3.6%	?	?	12.6µM*	2.31µM*
COCCNC(=O)C(NC(=O)C1CCCCC1)C(C)C (stereo unspecified)	12.5%	0.5%	-6.0%	4.0%	0.2%
O=c1c2cc3c(nc2[nH]c(=S)n1-c1ccccc1)CCCC3	13.1%	2.51µM*	-4.4%	?	0.0%
O=C(Nc1ccc2[nH]c(=O)[nH]c2c1)c1ccc([N+](=O)[O-])o1	-22.4%	.	2.91µM*	.	5.8µM*
Cc1cc2cc(CNC(=S)NC3CCCCC3)ccc2[nH]1	?	14.1µM*	-37.6%	?	11.3%
CCOC(=O)c1[nH]c(C)c(C(=O)Nc2ccc(C)c(F)c2)c1C	-4.3%	-22.4%	11.6µM*	-29.2%	11.6µM*
COc1ccc(C(=O)CCc2ccccc2)c(O)c1	.	.	-3.5%	.	-0.8%
O=C(COC(=O)CCN1C(=O)/C(=C\C=C\c2ccccc2)SC1=S)Nc1ccc(Br)cc1	-1.6%	-39.7%	25.2%	?	26.0%
Cc1ccc(C)c(Cn2nnc3c(=O)[nH]c(C4CCN(S(=O)(=O)c5ccc(S(=O)(=O)NC6CC6)cc5)CC4)nc32)c1	16.4µM*	2.4%	21.8%	?	1.4%
CCCCN(C(=O)CSc1c(C)c(C)cc(C)c1C)c1c(N)n(CCC)c(=O)[nH]c1=O	0.4%	.	-5.9%	.	2.9%
O=C(c1cccc(F)c1)N1CCN(S(=O)(=O)Cc2ccccc2)CC1	-6.0%	3.2%	-8.2%	-2.8%	-0.9%
C/C(=N\N=C(c1ccccc1)c1ccccc1)c1ccco1	9.7%	11.0%	9.0%	-5.3%	2.6%
O=C(C[C@@H]1C/C=C\CC[C@H](Cc2ccc(F)cc2)C(=O)OC[C@@H](Cc2ccccc2)NC1=O)NCCO	-5.3%	.	1.2%[9.22 µM]	.	-6.2%
SMILES	ELG1 repair inh	RORgamma inh	SW480 rereplic	Gal4-VP16 FLuc	MCF10A rerep
C=CCCC(=O)Nc1nc(C)c(-c2csc(Nc3cc(OC)ccc3OC)n2)s1	7.31µM*	28.9%	23.1µM*	-13.2%	?
CCOC(=O)C1(Cc2ccccc2)CCN(Cc2ccc(C3CCCCO3)s2)CC1 (stereo unspecified)	?	6.0%	11.5%	3.2%	16.4µM*
Fc1ccc(CNC(=S)NCc2ccc(F)cc2)cc1	-17.2%	11.2µM*	16.4%	?	?
COc1ccc(CCNC(=O)C(=O)NCC2CCCN2S(=O)(=O)c2ccc(OC)cc2)cc1 (stereo unspecified)	20.6µM*	.	2.5%	.	18.2%
Cn1c(O)c(N=NC(N)=S)c2ccccc21	.	1.12µM*	-4.7%	3.16µM*	13.6%
O=C(/C=C/c1ccc([N+](=O)[O-])cc1)Nc1cccc(S(=O)(=O)NC2=NCCCCC2)c1	14.6µM*	.	0.8%	.	10.4%
OCCN1CCN(c2ncnc3sc4c(c23)CCCC4)CC1	-9.6%	-8.8%	-1.1%	-11.1%	-0.1%
Cc1ccc(C)c(NC(=S)/C(=C(\[O-])c2ccc(Cl)s2)[n+]2ccccc2)c1	10.5%	20.4%	-10.2%	-12.3%	0.651µM*
CCCOc1ccc(-c2c(C(=O)N/N=C(\C)c3cccs3)nnn2-c2nonc2N)cc1	22.5%	-15.7%	?	-6.0%	?
CCC(=O)N1CCc2cc(OC)c(OC)cc2C1COc1ccc(C(=O)OC)cc1 (stereo unspecified)	2.59µM*	-3.4%[0.365 µM]	11.2%	.	24.1%
Cn1c(=O)c(-c2ccc(Cl)cc2)nc2cnc(OCc3ccccc3)nc21	.	14.7%	.	3.8%	.
COc1ccc(N2CCN(c3nccs3)CC2)cc1	?	-4.0%	-33.7%	-10.0%	-4.8%
Cc1ccccc1C(=O)Nc1ccccc1N1CCN(C(=O)c2ccccc2)CC1	?	3.9%	4.5%	1.8%	4.8%
COCCN(C(=O)COC(=O)CCc1c[nH]c2ccccc12)c1c(N)n(Cc2ccccc2)c(=O)[nH]c1=O	0.0%	.	-4.3%	.	0.3%
COc1ccc(C(=O)NCc2c(C)nn(Cc3ccccc3)c2C)cc1S(=O)(=O)N1CCOCC1	?	.	?	.	14.6µM*
Cc1ccc(NC(=O)CSc2ncc3ccccn23)cc1C	?	25.4%	5.0%	-2.5%	0.7%
O=c1[nH]nc(Cc2ccc(-c3ccc(Cl)cc3)o2)c2ccccc12	-14.0%	?	?	?	8.2µM*
c1ccc(CNc2c(-c3cccc(SC4CCCCC4)c3)nc3ccccn23)cc1	?	.	6.51µM*	.	18.4µM*
O=C1Nc2ccc(Cl)cc2/C1=C/C1CC=CCC1 (stereo unspecified)	-10.3%	?	?	?	?
Cc1ccc(C(=O)N/C(=C/c2ccccc2)C(=O)NCc2ccncc2)cc1	?	24.6%	2.0%	-0.8%	4.2%
COc1ccc(C(=O)NC(=S)Nc2ccccc2[N+](=O)[O-])cc1OC	-2.1%	7.08µM*	-2.5%	16.8%	-14.9%
O=C(NC(=S)NCCc1ccccc1)c1cccc(Cl)c1	11.7%	12.6µM*	2.4%	17.8µM*	?
CC1CCN(C(=O)c2ccc(NC3=C(Cl)C(=O)N(Cc4ccccc4)C3=O)cc2)CC1	10.3µM*	.	?	.	23.1µM*
